Experiment in all cases: NCI-60 one-dose screen, 48 h (100 = growth as untreated, 0 = no growth, -100 = all killed)
One assay concerns SK-MEL-2 melanoma. The note with it: 10 µM unless noted.
The subject of the next assay is EKVX NSCLC. The note with it: 10 µM unless noted.
A further assay has as its system SN12C renal. Particulars: 10 µM unless noted.
A further assay has as its system UO-31 renal. Particulars: 10 µM unless noted.
Another assay has as its system TK-10 renal. The note with it: 10 µM unless noted.
The test system of another assay is ACHN renal. The note with it: 10 µM unless noted.
The test system of a further assay is CAKI-1 renal. The note with it: 10 µM unless noted.
The next assay concerns A498 renal. Particulars: 10 µM unless noted.
The next assay has as its system CCRF-CEM leukemia. The note with it: 10 µM unless noted.
Another assay relates to MOLT-4 leukemia. The note with it: 10 µM unless noted.
Another assay concerns SR leukemia. Particulars: 10 µM unless noted.
The subject of a further assay is RPMI-8226 leukemia. Particulars: 10 µM unless noted.
A further assay deals with OVCAR-8 ovarian. Particulars: 10 µM unless noted.
A further assay has as its system OVCAR-5 ovarian. The note with it: 10 µM unless noted.
For the next assay, the system named is OVCAR-4 ovarian. Particulars: 10 µM.
For another assay, the system named is SK-OV-3 ovarian. Particulars: 10 µM unless noted.
Another assay deals with IGROV1 ovarian. The note with it: 10 µM unless noted.
A further assay deals with OVCAR-3 ovarian. The note with it: 10 µM unless noted.
The test system of another assay is HS 578T breast. The note with it: 10 µM unless noted.
The subject of the next assay is NCI/ADR-RES ovarian. Particulars: 10 µM unless noted.

Compounds without any hit were thinned out: in the full panel of roughly 83,000, 20% have a hit.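 For each line, cells grew in 96-well plates with the test compound present at a single concentration for 48 hours.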 A number with no mark means an inactive call. Calls of active or inactive are those of the source. Rule for the calls: active = growth percent below 10; inactive = the rest.

In the case of `CC1Cc2c(Cl)ncnc2N(C)c2ccc(Cl)cc21` (centres undefined), the growth in the assay with SK-MEL-2 melanoma is -27.7% (active); in the assay with EKVX NSCLC, 14.2%; with SN12C renal, 2.41% (active); in the assay on UO-31 renal, 19.6%; with TK-10 renal it was 11.2%; with ACHN renal it was 11.8%. Besides, the growth with CAKI-1 renal was 8.59% (active); in the assay on A498 renal, -34.9% (active); with CCRF-CEM leukemia, 19.4%; with MOLT-4 leukemia, 8.07% (active); in the assay with SR leukemia it was 6.35% (active); in the assay on RPMI-8226 leukemia, -3.81% (active). Also, the growth with OVCAR-8 ovarian is 8.59% (active); with OVCAR-5 ovarian, 39.8%; with OVCAR-4 ovarian, 7.91% (active); in the assay on SK-OV-3 ovarian it was 12%; in the assay with IGROV1 ovarian, 30.5%; in the assay with OVCAR-3 ovarian, 9.74% (active). In addition, the figures for the growth in the assay with HS 578T breast and in the assay with NCI/ADR-RES ovarian were 23.4% and 13.1%, respectively.
Consider `Cc1cc(C)nc(SCC(=O)Nc2cccc(N=Cc3ccccc3O)c2)n1`, for which the growth in the assay with SK-MEL-2 melanoma was 114%; in the assay with EKVX NSCLC it was 97.9%; with SN12C renal it was 96.5%; in the assay on UO-31 renal, 76.7%; with TK-10 renal it was 106%; with ACHN renal, 99.2%. Moreover, the growth was 81.4% in the assay with CAKI-1 renal; 82.5% with A498 renal; 88.6% in the assay with CCRF-CEM leukemia; 98.9% in the assay on MOLT-4 leukemia; 109% in the assay on SR leukemia; 96.9% with RPMI-8226 leukemia. Besides, the growth in the assay with OVCAR-8 ovarian was 103%; in the assay with OVCAR-5 ovarian, 100%; in the assay on OVCAR-4 ovarian it was 86.1%; with SK-OV-3 ovarian, 94.5%; with IGROV1 ovarian, 108%; with OVCAR-3 ovarian, 105%. Besides, the figures for the growth in the assay with HS 578T breast and in the assay with NCI/ADR-RES ovarian were 97.2% and 100%, respectively.
On to `COc1ccc(C(=O)CCC(=O)O)cc1`, for which the growth was 102% in the assay with SK-MEL-2 melanoma; 78.7% in the assay on EKVX NSCLC; 89% with SN12C renal; 71.7% in the assay with UO-31 renal; 105% in the assay on TK-10 renal; 100% with ACHN renal. The growth with CAKI-1 renal was 98.4%; in the assay with A498 renal it was 104%; in the assay with CCRF-CEM leukemia, 48.6%; with MOLT-4 leukemia it was 86.2%; in the assay with SR leukemia, 99.7%; with RPMI-8226 leukemia, 87.3%. Further, the growth with OVCAR-8 ovarian was 71.4%; in the assay with OVCAR-5 ovarian, 88.3%; in the assay with OVCAR-4 ovarian, 64.8%; in the assay on SK-OV-3 ovarian, 115%; in the assay on IGROV1 ovarian, 96.8%; with OVCAR-3 ovarian it was 79%. Moreover, the growth in the assay with HS 578T breast is 105%.
Regarding `CCOC(=O)CC(c1ccccc1)C(C#N)c1ccccc1` (centres undefined), the growth is 106% with SK-MEL-2 melanoma; 87.5% in the assay on EKVX NSCLC; 109% with SN12C renal; 84% in the assay on UO-31 renal; 101% with TK-10 renal; 103% in the assay with ACHN renal. Besides, the growth in the assay on CAKI-1 renal is 87.1%; with A498 renal it was 91.3%; in the assay on CCRF-CEM leukemia, 98.9%; in the assay with MOLT-4 leukemia, 88.8%; with SR leukemia, 97.3%; in the assay on RPMI-8226 leukemia, 91.3%. The growth in the assay on OVCAR-8 ovarian was 99.2%; in the assay on OVCAR-5 ovarian it was 110%; in the assay with OVCAR-4 ovarian it was 98.7%; with SK-OV-3 ovarian, 95.1%; in the assay with IGROV1 ovarian it was 108%; in the assay on OVCAR-3 ovarian, 98.9%. Further, the growth in the assay on HS 578T breast is 89.4%; in the assay with NCI/ADR-RES ovarian it was 109%.
As for `CC(C)C1=NOC(=O)C1=Cc1cn(-c2ccccc2)nc1-c1ccccc1`, the growth is 99.2% with SK-MEL-2 melanoma; 99.3% in the assay on EKVX NSCLC; 79.2% in the assay on SN12C renal; 70.2% in the assay with UO-31 renal; 82.3% in the assay with TK-10 renal; 84.5% with ACHN renal. The growth in the assay with CAKI-1 renal is 57.7%; in the assay with A498 renal, 93.6%; in the assay on CCRF-CEM leukemia it was 8.48% (active); in the assay on MOLT-4 leukemia, 7.72% (active); with SR leukemia it was -26.9% (active); in the assay on RPMI-8226 leukemia, -16.2% (active). Further, the growth with OVCAR-8 ovarian is 59.8%; in the assay with OVCAR-5 ovarian, 102%; with OVCAR-4 ovarian, 95.4%; with SK-OV-3 ovarian, 112%; with IGROV1 ovarian it was 67.5%; with OVCAR-3 ovarian it was 88.4%. For the same compound, the growth was 64% with HS 578T breast and 94.6% with NCI/ADR-RES ovarian.
Regarding `CCOC(=O)CCC[P+](c1ccccc1)(c1ccccc1)c1ccccc1`, the growth in the assay with SK-MEL-2 melanoma was 85.4%; in the assay on EKVX NSCLC, 75.5%; with SN12C renal it was 82%; in the assay on UO-31 renal it was 87.5%; with TK-10 renal, 95.9%; in the assay with ACHN renal, 97.9%. Also, the growth in the assay with CAKI-1 renal was 101%; in the assay on A498 renal it was 86.3%; in the assay on CCRF-CEM leukemia, 72.6%; in the assay on MOLT-4 leukemia it was 72%; in the assay on SR leukemia, 59.5%; in the assay with RPMI-8226 leukemia it was 41.9%. Also, the growth in the assay on OVCAR-8 ovarian was 82.2%; in the assay on OVCAR-5 ovarian, 95.1%; in the assay on OVCAR-4 ovarian, 81.7%; in the assay on SK-OV-3 ovarian, 98.9%; in the assay with IGROV1 ovarian, 65.8%; in the assay with OVCAR-3 ovarian it was 45.9%. The growth is 92.9% in the assay on HS 578T breast and 105% in the assay on NCI/ADR-RES ovarian.
On to `CCCn1ccnc1C(O)c1ccc(OCc2ccccc2)c(OC)c1` (centres undefined), for which the growth in the assay on SK-MEL-2 melanoma is 91.3%; with EKVX NSCLC, 89.3%; with SN12C renal, 92.3%; in the assay on UO-31 renal it was 63.7%; in the assay on TK-10 renal it was 77.8%; with ACHN renal it was 93.6%. Also, the growth with CAKI-1 renal is 74.8%; with A498 renal it was 102%; in the assay on CCRF-CEM leukemia it was 94%; with MOLT-4 leukemia it was 98.5%; in the assay on SR leukemia, 96.1%; with RPMI-8226 leukemia it was 93.9%. Besides, the growth in the assay with OVCAR-8 ovarian is 96.7%; in the assay on OVCAR-5 ovarian, 93.3%; in the assay with OVCAR-4 ovarian, 96.5%; in the assay with SK-OV-3 ovarian it was 87.7%; in the assay with IGROV1 ovarian it was 96.9%; in the assay on OVCAR-3 ovarian it was 95.7%. For the same compound, the growth with HS 578T breast is 109%; in the assay with NCI/ADR-RES ovarian, 91.3%.
With `c1ccc(-c2n[nH]c(-c3ccccn3)n2)nc1`, the growth is 108% with SK-MEL-2 melanoma; 98.5% in the assay on EKVX NSCLC; 111% in the assay on SN12C renal; 93.8% in the assay on UO-31 renal; 116% in the assay with TK-10 renal; 107% in the assay on ACHN renal. The growth is 81.1% in the assay with CAKI-1 renal; 224% in the assay on A498 renal; 103% in the assay on CCRF-CEM leukemia; 128% with MOLT-4 leukemia; 127% with SR leukemia; 104% in the assay with RPMI-8226 leukemia. Further, the growth with OVCAR-8 ovarian was 107%; with OVCAR-5 ovarian it was 100%; in the assay on OVCAR-4 ovarian, 103%; with SK-OV-3 ovarian it was 108%; in the assay on IGROV1 ovarian, 116%; in the assay on OVCAR-3 ovarian, 144%. Also, the growth in the assay with HS 578T breast was 139%; in the assay on NCI/ADR-RES ovarian it was 90.4%.

The record behind these values is PubChem BioAssay (NCI).
